# Source: ChEMBL document CHEMBL1961873, “Compounds: GSK PKIS; Assays: Nanosyn kinase panel” (2012)
# Key:
# [1] = target: Sphingosine kinase 1 (Homo sapiens) (UniProt Q9NYA1); details: at 1 µM;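 further: mean SPHK1 inhibition value reported from the GSK PKIS kinase panel screen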
# [2] = target: T1, Sphingosine kinase 2 (Homo sapiens) (UniProt Q9NRA0); details: at 0.1 µM
# T1 sequence (whole entry): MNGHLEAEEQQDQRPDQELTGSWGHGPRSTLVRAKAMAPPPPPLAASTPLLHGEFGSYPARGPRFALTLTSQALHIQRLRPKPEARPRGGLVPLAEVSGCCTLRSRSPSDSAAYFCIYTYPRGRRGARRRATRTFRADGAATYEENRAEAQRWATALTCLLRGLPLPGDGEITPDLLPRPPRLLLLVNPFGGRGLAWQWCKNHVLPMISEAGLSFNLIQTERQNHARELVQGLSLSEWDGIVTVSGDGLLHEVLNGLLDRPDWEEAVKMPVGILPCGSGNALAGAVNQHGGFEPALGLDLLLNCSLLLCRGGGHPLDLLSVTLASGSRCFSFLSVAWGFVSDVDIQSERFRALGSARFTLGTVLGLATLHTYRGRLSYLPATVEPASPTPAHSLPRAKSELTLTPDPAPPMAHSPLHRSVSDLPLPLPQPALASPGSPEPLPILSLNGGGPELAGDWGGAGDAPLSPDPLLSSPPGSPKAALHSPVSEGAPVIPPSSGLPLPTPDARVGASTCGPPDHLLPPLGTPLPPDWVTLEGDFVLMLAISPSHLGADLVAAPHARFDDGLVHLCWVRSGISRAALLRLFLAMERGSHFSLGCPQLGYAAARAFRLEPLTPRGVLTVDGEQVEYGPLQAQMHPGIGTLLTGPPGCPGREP
# [3] = target: T1, Sphingosine kinase 2 (Homo sapiens); details: at 1 µM
# [4] = target: Casein kinase II subunit alpha (Homo sapiens) (UniProt P68400); details: at 0.1 µM
# [5] = target: Casein kinase II subunit alpha (Homo sapiens) (UniProt P68400); details: at 1 µM
# [6] = target: T2, Inhibitor of nuclear factor kappa-B kinase subunit alpha (Homo sapiens) (UniProt O15111); details: at 0.1 µM
# T2 sequence (whole entry): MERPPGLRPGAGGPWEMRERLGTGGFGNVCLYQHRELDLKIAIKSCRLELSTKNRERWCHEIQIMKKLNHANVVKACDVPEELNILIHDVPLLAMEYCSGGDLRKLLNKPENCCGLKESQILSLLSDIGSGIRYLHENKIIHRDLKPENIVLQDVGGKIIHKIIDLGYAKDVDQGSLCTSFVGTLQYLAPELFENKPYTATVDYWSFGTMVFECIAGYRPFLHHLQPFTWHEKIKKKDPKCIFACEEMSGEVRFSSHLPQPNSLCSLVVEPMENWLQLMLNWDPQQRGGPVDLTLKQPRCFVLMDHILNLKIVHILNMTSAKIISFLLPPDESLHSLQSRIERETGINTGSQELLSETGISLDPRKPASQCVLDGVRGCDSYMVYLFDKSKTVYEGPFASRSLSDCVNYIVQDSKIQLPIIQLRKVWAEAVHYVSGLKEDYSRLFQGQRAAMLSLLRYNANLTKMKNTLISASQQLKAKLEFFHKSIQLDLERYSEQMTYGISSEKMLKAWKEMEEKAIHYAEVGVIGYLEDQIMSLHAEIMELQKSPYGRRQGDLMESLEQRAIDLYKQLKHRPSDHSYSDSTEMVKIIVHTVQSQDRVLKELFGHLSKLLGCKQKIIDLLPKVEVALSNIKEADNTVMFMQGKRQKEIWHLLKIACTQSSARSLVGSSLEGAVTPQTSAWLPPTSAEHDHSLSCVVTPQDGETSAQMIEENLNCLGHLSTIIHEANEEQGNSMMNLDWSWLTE
# [7] = target: T2, Inhibitor of nuclear factor kappa-B kinase subunit alpha (Homo sapiens); details: at 1 µM
# [8] = target: T3, Inhibitor of nuclear factor kappa-B kinase subunit beta (Homo sapiens) (UniProt O14920); details: at 0.1 µM
# T3 sequence (whole entry): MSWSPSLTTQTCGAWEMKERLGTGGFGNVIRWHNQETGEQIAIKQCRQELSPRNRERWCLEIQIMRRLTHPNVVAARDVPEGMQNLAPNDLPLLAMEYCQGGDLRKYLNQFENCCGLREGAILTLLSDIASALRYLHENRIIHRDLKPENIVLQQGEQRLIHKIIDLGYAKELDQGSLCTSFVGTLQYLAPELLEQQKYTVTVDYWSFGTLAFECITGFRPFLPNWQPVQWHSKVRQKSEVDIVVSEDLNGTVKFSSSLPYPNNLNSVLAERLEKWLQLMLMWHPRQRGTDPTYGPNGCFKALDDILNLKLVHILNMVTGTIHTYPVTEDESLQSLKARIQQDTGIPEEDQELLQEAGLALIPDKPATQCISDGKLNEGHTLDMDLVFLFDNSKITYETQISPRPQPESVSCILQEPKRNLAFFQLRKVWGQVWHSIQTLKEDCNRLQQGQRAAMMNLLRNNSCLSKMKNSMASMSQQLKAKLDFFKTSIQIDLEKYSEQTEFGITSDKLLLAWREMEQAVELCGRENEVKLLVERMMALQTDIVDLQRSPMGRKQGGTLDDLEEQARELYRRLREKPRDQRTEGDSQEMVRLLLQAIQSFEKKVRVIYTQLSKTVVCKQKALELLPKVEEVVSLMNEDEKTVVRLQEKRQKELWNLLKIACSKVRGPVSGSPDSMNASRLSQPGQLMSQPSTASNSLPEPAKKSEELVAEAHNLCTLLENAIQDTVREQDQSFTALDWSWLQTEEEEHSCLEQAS
# [9] = target: T3, Inhibitor of nuclear factor kappa-B kinase subunit beta (Homo sapiens); details: at 1 µM
# [10] = target: T4, Inhibitor of nuclear factor kappa-B kinase subunit epsilon (Homo sapiens) (UniProt Q14164); details: at 0.1 µM
# T4 sequence (whole entry): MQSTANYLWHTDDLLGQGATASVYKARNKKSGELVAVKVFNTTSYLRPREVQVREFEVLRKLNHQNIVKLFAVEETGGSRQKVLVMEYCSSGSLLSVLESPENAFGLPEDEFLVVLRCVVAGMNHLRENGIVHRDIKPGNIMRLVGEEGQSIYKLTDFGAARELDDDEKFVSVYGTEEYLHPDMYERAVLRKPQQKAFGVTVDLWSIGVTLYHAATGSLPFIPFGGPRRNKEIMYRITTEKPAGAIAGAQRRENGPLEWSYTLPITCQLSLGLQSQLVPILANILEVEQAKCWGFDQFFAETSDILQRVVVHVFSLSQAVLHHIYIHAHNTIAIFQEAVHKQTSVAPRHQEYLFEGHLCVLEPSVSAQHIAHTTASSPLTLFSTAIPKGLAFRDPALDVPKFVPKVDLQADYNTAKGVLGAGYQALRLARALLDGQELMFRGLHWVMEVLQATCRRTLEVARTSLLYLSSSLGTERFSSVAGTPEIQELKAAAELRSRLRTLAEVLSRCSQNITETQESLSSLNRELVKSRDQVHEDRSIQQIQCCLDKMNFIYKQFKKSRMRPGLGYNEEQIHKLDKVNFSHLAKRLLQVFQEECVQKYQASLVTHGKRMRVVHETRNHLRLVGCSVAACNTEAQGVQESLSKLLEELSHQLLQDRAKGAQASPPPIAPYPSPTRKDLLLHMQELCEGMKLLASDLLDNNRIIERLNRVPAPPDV
# [11] = target: T4, Inhibitor of nuclear factor kappa-B kinase subunit epsilon (Homo sapiens); details: at 1 µM
# [12] = target: T5, Serine/threonine-protein kinase Nek1 (Homo sapiens) (UniProt Q96PY6); details: at 0.1 µM
# T5 sequence (whole entry): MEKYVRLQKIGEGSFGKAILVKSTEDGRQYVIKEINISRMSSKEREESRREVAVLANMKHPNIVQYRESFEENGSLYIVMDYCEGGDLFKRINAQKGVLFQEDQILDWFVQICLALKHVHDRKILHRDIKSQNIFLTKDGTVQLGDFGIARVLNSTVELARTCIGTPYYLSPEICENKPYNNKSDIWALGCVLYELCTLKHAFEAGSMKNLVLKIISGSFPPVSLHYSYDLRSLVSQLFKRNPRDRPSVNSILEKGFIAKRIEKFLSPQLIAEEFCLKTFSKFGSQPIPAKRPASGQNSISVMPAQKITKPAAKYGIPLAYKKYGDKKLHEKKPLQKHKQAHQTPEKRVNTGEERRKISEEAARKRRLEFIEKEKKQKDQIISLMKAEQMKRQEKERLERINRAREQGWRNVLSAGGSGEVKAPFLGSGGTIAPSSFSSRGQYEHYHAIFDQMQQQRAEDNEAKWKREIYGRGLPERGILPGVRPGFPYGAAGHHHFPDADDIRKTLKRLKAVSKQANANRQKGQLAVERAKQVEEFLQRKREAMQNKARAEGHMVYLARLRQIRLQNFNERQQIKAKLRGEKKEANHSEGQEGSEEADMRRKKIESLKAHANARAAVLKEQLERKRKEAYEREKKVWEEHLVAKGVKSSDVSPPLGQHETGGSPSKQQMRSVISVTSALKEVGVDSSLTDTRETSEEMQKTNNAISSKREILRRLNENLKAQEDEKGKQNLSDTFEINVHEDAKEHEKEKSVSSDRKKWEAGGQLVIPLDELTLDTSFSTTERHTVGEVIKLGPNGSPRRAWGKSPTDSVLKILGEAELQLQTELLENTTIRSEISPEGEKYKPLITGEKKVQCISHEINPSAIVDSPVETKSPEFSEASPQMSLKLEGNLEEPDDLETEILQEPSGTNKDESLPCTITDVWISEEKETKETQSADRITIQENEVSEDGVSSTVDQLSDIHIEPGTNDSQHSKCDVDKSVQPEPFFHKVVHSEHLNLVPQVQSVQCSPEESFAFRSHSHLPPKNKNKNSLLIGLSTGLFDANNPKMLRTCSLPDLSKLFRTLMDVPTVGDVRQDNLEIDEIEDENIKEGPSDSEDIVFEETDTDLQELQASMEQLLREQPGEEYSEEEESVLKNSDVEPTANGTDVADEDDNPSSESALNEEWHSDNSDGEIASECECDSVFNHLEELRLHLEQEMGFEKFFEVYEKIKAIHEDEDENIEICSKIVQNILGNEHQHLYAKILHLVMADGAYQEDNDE
# [13] = target: T5, Serine/threonine-protein kinase Nek1 (Homo sapiens); details: at 1 µM
# [14] = target: T6, Serine/threonine-protein kinase Nek2 (Homo sapiens) (UniProt P51955); details: at 0.1 µM
# T6 sequence (whole entry): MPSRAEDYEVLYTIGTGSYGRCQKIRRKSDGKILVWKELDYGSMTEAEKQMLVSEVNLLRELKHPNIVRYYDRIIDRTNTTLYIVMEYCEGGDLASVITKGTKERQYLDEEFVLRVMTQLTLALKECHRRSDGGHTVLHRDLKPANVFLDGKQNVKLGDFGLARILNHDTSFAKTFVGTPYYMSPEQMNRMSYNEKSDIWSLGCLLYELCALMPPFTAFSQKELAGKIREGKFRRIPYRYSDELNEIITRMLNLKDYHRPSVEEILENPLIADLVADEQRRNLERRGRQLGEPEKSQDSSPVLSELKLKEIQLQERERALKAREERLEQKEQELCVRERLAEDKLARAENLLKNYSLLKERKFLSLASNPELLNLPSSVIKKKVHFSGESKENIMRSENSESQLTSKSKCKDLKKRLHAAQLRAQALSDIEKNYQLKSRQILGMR
# [15] = target: T6, Serine/threonine-protein kinase Nek2 (Homo sapiens); details: at 1 µM
# [16] = target: Serine/threonine-protein kinase Nek6 (Homo sapiens) (UniProt Q9HC98); details: at 0.1 µM
# [17] = target: Serine/threonine-protein kinase Nek6 (Homo sapiens) (UniProt Q9HC98); details: at 1 µM
# [18] = target: Serine/threonine-protein kinase Nek7 (Homo sapiens) (UniProt Q8TDX7); details: at 0.1 µM
# [19] = target: T7, Serine/threonine-protein kinase Nek9 (Homo sapiens) (UniProt Q8TD19); details: at 0.1 µM;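 further: reported value is the mean percent inhibition of NEK9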
# T7 sequence (whole entry): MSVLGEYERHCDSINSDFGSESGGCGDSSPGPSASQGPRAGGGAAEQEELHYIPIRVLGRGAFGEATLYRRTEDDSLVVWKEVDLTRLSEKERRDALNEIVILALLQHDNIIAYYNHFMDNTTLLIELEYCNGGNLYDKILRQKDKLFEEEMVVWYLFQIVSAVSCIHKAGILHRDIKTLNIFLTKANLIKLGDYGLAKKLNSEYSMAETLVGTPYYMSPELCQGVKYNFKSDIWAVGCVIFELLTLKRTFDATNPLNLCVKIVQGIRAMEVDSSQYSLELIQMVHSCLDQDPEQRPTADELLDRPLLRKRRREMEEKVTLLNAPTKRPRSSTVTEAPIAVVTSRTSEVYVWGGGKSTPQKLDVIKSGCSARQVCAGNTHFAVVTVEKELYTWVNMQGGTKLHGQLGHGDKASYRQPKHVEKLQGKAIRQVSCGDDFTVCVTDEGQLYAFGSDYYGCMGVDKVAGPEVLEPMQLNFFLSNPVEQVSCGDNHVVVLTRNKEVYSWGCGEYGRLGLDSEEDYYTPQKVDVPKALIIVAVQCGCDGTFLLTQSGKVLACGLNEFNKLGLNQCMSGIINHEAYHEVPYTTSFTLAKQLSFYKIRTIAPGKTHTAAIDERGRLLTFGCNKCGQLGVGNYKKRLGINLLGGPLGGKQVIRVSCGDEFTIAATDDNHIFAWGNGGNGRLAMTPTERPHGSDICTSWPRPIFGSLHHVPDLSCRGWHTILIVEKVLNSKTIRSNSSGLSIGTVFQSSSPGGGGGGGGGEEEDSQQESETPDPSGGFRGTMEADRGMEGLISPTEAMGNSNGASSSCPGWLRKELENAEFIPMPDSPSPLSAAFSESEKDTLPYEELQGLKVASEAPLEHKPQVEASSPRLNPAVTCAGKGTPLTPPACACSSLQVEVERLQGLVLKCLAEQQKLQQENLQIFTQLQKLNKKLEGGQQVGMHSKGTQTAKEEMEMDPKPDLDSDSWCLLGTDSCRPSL
# [20] = target: Serine/threonine-protein kinase Nek7 (Homo sapiens) (UniProt Q8TDX7); details: at 1 µM
# Chain of Serine/threonine-protein kinase Nek6 (Homo sapiens) (Q9HC98 whole entry): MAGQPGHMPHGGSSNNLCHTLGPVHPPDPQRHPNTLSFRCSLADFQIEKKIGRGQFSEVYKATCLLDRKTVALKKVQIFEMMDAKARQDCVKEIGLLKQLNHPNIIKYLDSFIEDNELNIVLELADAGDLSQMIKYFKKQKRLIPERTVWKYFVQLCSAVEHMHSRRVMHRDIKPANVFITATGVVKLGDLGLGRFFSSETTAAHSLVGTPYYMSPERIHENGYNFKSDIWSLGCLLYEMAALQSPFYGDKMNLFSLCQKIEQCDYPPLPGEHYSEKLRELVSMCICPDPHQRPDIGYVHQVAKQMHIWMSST
# Chain of Casein kinase II subunit alpha (Homo sapiens) (P68400 whole entry, looked up): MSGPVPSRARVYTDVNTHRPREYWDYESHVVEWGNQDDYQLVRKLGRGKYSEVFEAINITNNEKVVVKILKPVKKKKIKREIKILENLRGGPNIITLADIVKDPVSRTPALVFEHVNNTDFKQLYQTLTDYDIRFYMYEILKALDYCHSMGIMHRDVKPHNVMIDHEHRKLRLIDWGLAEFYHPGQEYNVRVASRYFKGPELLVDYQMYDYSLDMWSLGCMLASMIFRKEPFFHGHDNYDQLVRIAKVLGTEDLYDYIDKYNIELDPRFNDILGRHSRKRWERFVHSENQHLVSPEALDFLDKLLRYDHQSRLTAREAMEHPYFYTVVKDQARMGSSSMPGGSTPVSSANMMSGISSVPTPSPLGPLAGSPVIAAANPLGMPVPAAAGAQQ
# Chain of Serine/threonine-protein kinase Nek7 (Homo sapiens) (Q8TDX7 whole entry, looked up): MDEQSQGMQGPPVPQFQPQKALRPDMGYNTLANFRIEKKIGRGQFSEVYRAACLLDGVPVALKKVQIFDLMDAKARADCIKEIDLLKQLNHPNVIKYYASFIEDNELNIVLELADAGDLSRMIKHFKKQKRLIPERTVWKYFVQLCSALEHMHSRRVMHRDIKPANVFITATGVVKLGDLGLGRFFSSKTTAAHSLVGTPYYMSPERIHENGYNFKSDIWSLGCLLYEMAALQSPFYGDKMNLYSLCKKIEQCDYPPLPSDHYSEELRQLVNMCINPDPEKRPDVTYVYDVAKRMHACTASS
# Chain of Sphingosine kinase 1 (Homo sapiens) (Q9NYA1 whole entry): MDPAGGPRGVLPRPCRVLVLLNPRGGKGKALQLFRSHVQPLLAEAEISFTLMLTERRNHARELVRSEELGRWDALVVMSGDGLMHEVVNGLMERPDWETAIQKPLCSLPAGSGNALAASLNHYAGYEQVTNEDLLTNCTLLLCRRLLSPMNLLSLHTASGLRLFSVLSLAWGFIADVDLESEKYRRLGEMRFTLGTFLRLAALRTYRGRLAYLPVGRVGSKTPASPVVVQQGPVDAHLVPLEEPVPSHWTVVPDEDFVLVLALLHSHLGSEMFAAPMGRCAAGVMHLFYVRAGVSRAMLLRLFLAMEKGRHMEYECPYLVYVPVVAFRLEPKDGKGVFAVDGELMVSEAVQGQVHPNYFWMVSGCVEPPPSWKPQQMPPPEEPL
SMILES,inhibition [1] [%],inhibition [2] [%],inhibition [3] [%],inhibition [4] [%],inhibition [5] [%],inhibition [6] [%],inhibition [7] [%],inhibition [8] [%],inhibition [9] [%],inhibition [10] [%],inhibition [11] [%],inhibition [12] [%],inhibition [13] [%],inhibition [14] [%],inhibition [15] [%],inhibition [16] [%],inhibition [17] [%],inhibition [18] [%],inhibition [19] [%],inhibition [20] [%]
COc1cc2ncn(-c3cc(OCc4ccccc4C(F)(F)F)c(C(C)=O)s3)c2cc1OC,-6.56,-0.29,-1.72,5.99,2.45,2.23,7.97,5.2,9.05,6.32,4.7,2.21,1.9,3.91,4.69,1.95,3.34,1.7,8.54,–
C[C@@H](Oc1cc(-n2cnc3ccc(OCC4CCN(C)CC4)cc32)sc1C(N)=O)c1ccccc1Cl,1.57,–,-0.12,6.48,19.4,5.03,1.69,1.98,3.37,2.73,7.27,17.6,54.1,22.1,64.9,0.14,0.47,4.32,77.4,9.78
